{"source": "PubChem BioAssay AID1745850", "about": "(National Center for Advancing Translational Sciences (NCATS), 2022)", "note": "In all, about 2,100 compounds went through this assay and about 260 (12%) were called active. Inconclusive results (about 58%) are left out. The call rests on the fitted dose curve; in most records, active means well fitted cell-killing curve with a large enough effect; inconclusive means small, poorly fitted or top-dose-only effect, or effect the other way; inactive means flat fitted curve, though single readings scatter. The list shows a part of the results. Entries that show only a call come without a potency. Potency means the concentration at half of the fitted maximal effect.", "data": [{"assay": "Viability Counterscreen for Confirmatory qHTS for Inhibitors of ATXN expression; further: nearly all actives have a fitted effect of over 50% in size", "conditions": "HEK-293 ATXN2-luc cells viability, CellTiter-Fluor, 24 h", "summary_of_the_method": "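Luminescence read-out (SteadyGlo, 5 min) followed a 30 min Gly-Phe-AFC (25 uM final) viability fluorescence read. ATXN2-luciferase reporter cells were exposed 24 h to a dilution series. Medium-only wells served as the 100% inhibition reference.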", "values": [{"smiles": "Cc1cccc(N2CCN(C(=O)CNC(=O)Cc3ccccc3)CC2)c1C", "Potency": "inactive"}, {"smiles": "Nc1cccc2nc3ccccc3cc12", "Potency": "inactive"}, {"smiles": "Cc1cc(OCc2nc(N)nc(N)c2-c2ccc(Cl)c(Cl)c2)ccc1[N+](=O)[O-]", "Potency": "inactive"}, {"smiles": "COc1ccc(C(=O)N/N=C/c2ccc(N(C)c3ccccc3)cc2)cc1", "Potency": "inactive"}, {"smiles": "COc1cc(C)c(C(=O)CC(=O)c2c(C)cc(OC)cc2C)c(C)c1", "Potency": "inactive"}, {"smiles": "CCCCCCc1cc2cc(C(=O)Nc3ccccc3)c(=O)oc2cc1O", "Potency": "inactive"}, {"smiles": "CCOC(=O)c1c(NC(=O)COC(=O)Cn2cnc3ccccc32)sc(C)c1C", "Potency": "inactive"}, {"smiles": "CC(C)CCNC(=O)COc1cccc2c1OC(C)(C)C2", "Potency": "inactive"}, {"smiles": "CCOC(=O)N1CCN(c2ccnc3cc(Cl)ccc23)CC1", "Potency": "inactive"}, {"smiles": "CCSc1nc2ccccc2n1C(=O)/C=C\\c1ccc(OC)c(OC)c1", "Potency": "7.94 µM (active)"}, {"smiles": "O=[N+]([O-])c1ccccc1S(=O)(=O)Nc1cccc2cccnc12", "Potency": "17.8 µM (active)"}, {"smiles": "NS(=O)(=O)c1ccc(NC(=O)COC(=O)c2c3c(nc4ccccc24)/C(=C\\c2ccc4c(c2)OCO4)CCC3)cc1", "Potency": "inactive"}, {"smiles": "CN1CCC[C@H]1CCNc1ccc2c(=O)c3ccccc3n(C)c2c1", "Potency": "inactive"}, {"smiles": "Cc1nc(N2CCN(Cc3ccc4c(c3)OCO4)CC2)c2oc3ccccc3c2n1", "Potency": "inactive"}, {"smiles": "O=C(CSCC(=O)Nc1ccccc1)N/N=C/c1c(O)ccc2ccccc12", "Potency": "inactive"}, {"smiles": "Cn1c(=O)c2cc(NC(=O)Nc3cccnc3)ccc2n1Cc1ccc(Cl)cc1", "Potency": "inactive"}, {"smiles": "Cn1c(CO)c(-c2ccccc2)c2cc([N+](=O)[O-])ccc21", "Potency": "inactive"}, {"smiles": "CC(C)C[C@H](N)c1cn([C@@H](CCCCN)C(=O)N2CCNCC2)nn1", "Potency": "inactive"}, {"smiles": "CC(C)CC(NC(=O)c1ccc(Cl)cc1)C(=O)OCC(=O)c1ccc2c(c1)NC(=O)CO2", "note": "(stereo not given)", "Potency": "28.2 µM (active)"}, {"smiles": "Cc1cc(C2=NNC(=NC3CC3)SC2)c(C)n1-c1ccccc1F", "Potency": "inactive"}, {"smiles": "COc1cc(/C=C/C(=O)Nc2ccc(OC)c(S(=O)(=O)N3CCOCC3)c2)ccc1OCC#N", "Potency": "inactive"}, {"smiles": "O=C(/C=C/Nc1ccc(S(=O)(=O)Nc2ncccn2)cc1)c1ccc(Cl)c(Cl)c1", "Potency": "inactive"}, {"smiles": "CCOC(=O)c1c2ccc(OCC(=O)N/N=C/c3ccc(C)cc3)cc2n2ccccc12", "Potency": "inactive"}, {"smiles": "CC(C)(C)c1ccc(CC(=O)N2CCC2(C)C(=O)Nc2cnc3ccccc3c2)cc1", "note": "(stereo not given)", "Potency": "inactive"}, {"smiles": "COc1ccc2c(Cl)c(C(=O)NN)sc2c1", "Potency": "inactive"}, {"smiles": "O=C(NCC1CCCO1)c1cccc(Oc2ccc([N+](=O)[O-])cc2Cl)c1", "note": "(stereo not given)", "Potency": "inactive"}, {"smiles": "CN(C)C(=O)c1cccc(-c2cnc3c(NC=O)cc(-c4ccc(F)cc4)cn23)c1", "Potency": "inactive"}, {"smiles": "Cc1ccc(NC(=O)COc2ccc(/C=C3/SC(=Nc4ccccc4)N(Cc4cccnc4)C3=O)cc2)cc1", "Potency": "20 µM (active)"}, {"smiles": "C=CCn1cnc2c(c1=O)c1nc3ccccc3nc1n2/N=C/c1cc(OC)c(OC)c(OC)c1", "Potency": "20 µM (active)"}, {"smiles": "COc1ccc(C(=O)NC(=S)NNC(=O)c2cnccn2)cc1", "Potency": "inactive"}]}]}
